The panel holds about 83,000 compounds, 20% with a hit somewhere; the sample as a whole holds those more often.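 The test compound was applied at a single concentration to cells in 96-well plates for 48 hours, and percent growth was recorded.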 A number with no mark means an inactive call. Active and inactive are the calls of the source. Rule for the calls: active = growth percent below 10; inactive = the rest.
What was measured:
Experiment in all cases: NCI-60 one-dose screen, 48 h (100 = growth as untreated, 0 = no growth, -100 = all killed)
Conditions in all cases: 10 µM unless noted
[1] = system: DU-145 prostate
[2] = system: K-562 leukemia
[3] = system: MALME-3M melanoma
[4] = system: MDA-MB-231 breast
[5] = system: RXF 393 renal
[6] = system: SF-268 CNS
[7] = system: SF-295 CNS
[8] = system: SF-539 CNS
[9] = system: UACC-257 melanoma
[10] = system: M14 melanoma
[11] = system: HCT-15 colon
[12] = system: HT29 colon
[13] = system: SNB-75 CNS
[14] = system: SNB-19 CNS
[15] = system: U251 CNS
[16] = system: PC-3 prostate
[17] = system: UACC-62 melanoma
[18] = system: LOX IMVI melanoma
[19] = system: SK-MEL-28 melanoma
[20] = system: SK-MEL-5 melanoma

SMILES	growth [1]	growth [2]	growth [3]	growth [4]	growth [5]	growth [6]	growth [7]	growth [8]	growth [9]	growth [10]	growth [11]	growth [12]	growth [13]	growth [14]	growth [15]	growth [16]	growth [17]	growth [18]	growth [19]	growth [20]
CCOc1nc(-c2ccco2)n2nc(-c3ccco3)cc2n1	118%	114%	122%	98%	98.4%	106%	98.3%	89.6%	116%	132%	99.4%	100%	82.9%	97.3%	98.3%	105%	86.4%	98.4%	110%	–
N/C(=N\C(N)=N\c1nc2ccccc2s1)c1ccnc(Cl)c1	26.9%	8.95% (active)	64.9%	49.7%	-6.26% (active)	61.5%	17.6%	7.12% (active)	74.4%	27.9%	29.9%	13.7%	–	39.4%	33.8%	37.9%	33.9%	44.9%	62.2%	17.3%
COc1ccccc1NC(=O)c1sc2nc3c(cc2c1N)C(=O)CCC3	86.6%	41.5%	58.2%	57.5%	77%	102%	25.7%	66.2%	58.5%	47.1%	47.3%	–	56.6%	64.6%	65.1%	65.9%	44.4%	79.4%	59.1%	38.9%
COc1ccc(OC)c(CCn2cncc2-c2c[nH]c3cc(Br)ccc23)c1	63.3%	7.3% (active)	37.7%	48.7%	51.9%	45.6%	18.4%	56.3%	29.9%	26.4%	25.1%	10.2%	–	50.1%	34.9%	34.5%	36.8%	37%	57.5%	-75.8% (active)
O=C1C2C(C(=O)N1CC[Se][Se]CCN1C(=O)C3C(C1=O)[C@H]1C=C[C@@H]3C1)[C@H]1C=C[C@@H]2C1 (some centres not stated)	-46.7% (active)	7.86% (active)	-35.6% (active)	-33.8% (active)	-89% (active)	-45.8% (active)	-78.2% (active)	-86.7% (active)	-63.8% (active)	-20% (active)	1.11% (active)	-8.38% (active)	–	-55.5% (active)	-90.5% (active)	-12.8% (active)	-60.8% (active)	-26% (active)	-3.71% (active)	-53.9% (active)
c1ccc(Nc2ccc(Nc3nc(-c4ccccc4)nc4ccccc34)cc2)cc1	75.1%	6.16% (active)	109%	63%	83%	93.6%	55.9%	86.2%	100%	76%	37.5%	29.7%	–	100%	77%	74%	86.6%	52.4%	93.7%	–
Nc1nc(Nc2ccccc2SSc2ccccc2Nc2nc(N)nc(-c3cccc(Cl)c3)n2)nc(-c2cccc(Cl)c2)n1	97%	81.9%	104%	74.8%	106%	99.9%	79.2%	99.6%	112%	95.4%	69.8%	104%	–	96.1%	78.5%	83.9%	86.2%	61.7%	102%	95.5%
N#Cc1c(-c2ccccc2)cc(-c2ccccc2)n(CCCCC(=O)O)c1=O	107%	80.8%	87.8%	91%	89.7%	94%	82.8%	93.5%	94.1%	86.4%	71.3%	99.8%	–	96.1%	93.3%	93.1%	80.6%	88.2%	89.5%	93.7%
CC(C)=CCCC(C)c1ccc(C)c2c1OCN(CC1CCNCC1)C2 (configuration not stated)	93.9%	0.575% (active)	94.1%	68.8%	55.2%	93%	98.7%	76.9%	24.6%	-95.4% (active)	39.8%	-68.5% (active)	89.3%	78.2%	-2.5% (active)	59.4%	63.5%	-70.5% (active)	92.5%	–
Cc1ccccc1NC(=O)N/C(N)=N/c1nc2ccccc2s1	17.5%	6.45% (active)	50.4%	43.2%	-2.64% (active)	48.7%	11.8%	-17.9% (active)	67.4%	9.91% (active)	20.2%	5% (active)	–	31.8%	20.3%	36.3%	38.8%	21.7%	54.6%	-53.3% (active)
Nc1c(C(=O)Nc2cccc(Cl)c2)sc2nc3c(cc12)C(O)CCC3 (configuration not stated)	7.3% (active)	10.6%	40.2%	42.6%	-25.4% (active)	50.2%	13.7%	-24.9% (active)	66.1%	17.1%	18.8%	–	28.8%	65.9%	17.4%	28.5%	44.6%	48.1%	55.8%	28.7%
CCN1CCN(c2nc(NNC(=O)Cc3ccccc3)nc(N3CCN(C(c4ccccc4)c4ccccc4)CC3)n2)CC1	63.5%	2.28% (active)	77%	82.7%	66.6%	82%	68.3%	86.8%	-51.5% (active)	-68.2% (active)	22.9%	-7.32% (active)	–	84.2%	19.1%	63.7%	84.7%	-54.9% (active)	92.6%	2.68% (active)
CC1=C([Se]CC(OC(=O)[C@@H](CSSC(C)(C)C)NC(=O)C(C)(C)C)C(=O)NCCCCCC(=O)OCc2ccccc2)C(=O)c2ccccc2C1=O (some centres not stated)	13.3%	7.91% (active)	-39.1% (active)	-15.3% (active)	-33.5% (active)	7.11% (active)	-27.8% (active)	-69.4% (active)	-20.8% (active)	-32.5% (active)	20.4%	-29.5% (active)	-92.5% (active)	-73.5% (active)	-37.5% (active)	-20.8% (active)	-30.6% (active)	4.76% (active)	-27.3% (active)	–
COc1ccc2nc(NC(=O)CN3CCn4c(nnc4C(F)(F)F)C3)sc2c1	106%	90.5%	106%	96.6%	91%	93.5%	92.5%	93.7%	99.5%	85.1%	93.3%	98.4%	–	90.5%	91.6%	98.6%	83.9%	96.6%	102%	79.2%
O=C(Nc1ccccc1)c1cc(-n2cnc([N+](=O)[O-])c2)cc(-n2cnc([N+](=O)[O-])c2)n1	110%	86.5%	94.4%	88.6%	-14.6% (active)	119%	130%	102%	89.3%	94.6%	114%	107%	98.9%	106%	101%	88.8%	103%	–	122%	–
Cc1n(Cc2ccc3ccccc3c2)cc[n+]1Cc1ccc2ccccc2c1	35.2%	10.2%	-20.9% (active)	-24.3% (active)	3.41% (active)	18.9%	15.4%	5.68% (active)	-28.5% (active)	-15.7% (active)	85.3%	1.25% (active)	1.07% (active)	2.02% (active)	8.17% (active)	14.1%	-40.3% (active)	-75% (active)	-11.6% (active)	–

— PubChem BioAssay (NCI)
